The values below come from PubChem BioAssay (NCATS).

The structures appear in SMILES notation. Results filed as inconclusive are left out. A number with no mark means an inactive call. Calls of active or inactive are those of the source. The call rests on the fitted dose curve; in most records, active means well fitted inhibition curve with a large enough effect; inconclusive means small, poorly fitted or top-dose-only effect; inactive means flat fitted curve, though single readings scatter.

The test relates to Zika virus NS2B-NS3 protease. As to the kind of experiment: Primary screen GU AMC qHTS for Zika virus inhibitors (AID 1347154).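 Further: 0% = no-inhibitor control and -100% = no-enzyme control; nearly all actives have a fitted effect of over 70% in size.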 As to conditions: Zika NS2B-NS3 unlinked protease, AMC fluorogenic substrate; series mostly up to 54.1 µM; activity change, negative = inhibition: at the top concentration. In short, it runs like this:
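Unlinked Zika NS2B hydrophilic domain/NS3 protease domain noncovalent complex (25 nM final) in 10 mM Tris-HCl pH 8.0, 0.01% Tween 20, with AMC peptide substrate. Fluorescence (ex 340, em 450 nm) change over 15 min, room temperature; percent inhibition fitted to 4-parameter Hill equation.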
(Quantitative high-throughput screening tests each substance at several concentrations.)
For `O=C(O)CCCC[P+](c1ccccc1)(c1ccccc1)c1ccccc1`, the “activity change, negative = inhibition” value is 1.45%.

As for `O=P(O)(O)OCC(O)CO` (stereo not drawn), the “activity change, negative = inhibition” value was -2.05%.

With `CCCCNc1ccc(C(=O)OCCN(CC)CC)cc1`, the “activity change, negative = inhibition” value is -1.61%.

As for `CCCCCC(=O)O[C@]1(C(C)=O)CC[C@H]2[C@@H]3CCC4=CC(=O)CC[C@]4(C)[C@H]3CC[C@@]21C`, the “activity change, negative = inhibition” value was -13.9%.

As to `CC(C)(C)c1nnc(NS(=O)(=O)c2ccccc2)s1`, the “activity change, negative = inhibition” value was -5.73%.

Take `CNC[C@H](O)[C@@H](O)[C@H](O)[C@H](O)CO`: the “activity change, negative = inhibition” value is -3.82%.

Take `CCOC(=O)Oc1ccc(CCNC(=O)[C@H](CCSC)NC(C)=O)cc1OC(=O)OCC`: the “activity change, negative = inhibition” value is -0.752%.

As for `O=C(NN1CCCC1)NS(=O)(=O)c1ccc(Cl)cc1`, the “activity change, negative = inhibition” value was -4.07%.

In the case of `CCN1C(=O)c2ccccc2C1Nc1ccc(OCCN2CCCCC2)cc1` (stereo not drawn), the “activity change, negative = inhibition” value is -2.9%.

As to `OCCc1ccccc1`, the “activity change, negative = inhibition” value was 3.36%.

As to `CCOC(=O)OCC/C(SC(=O)OCC)=C(\C)N(C=O)Cc1cnc(C)nc1N`, the “activity change, negative = inhibition” value is -3.4%.

Regarding `Cc1onc(-c2c(Cl)cccc2Cl)c1C(=O)Cl`, the “activity change, negative = inhibition” value is 1.45%.

Take `O=C(OCC1(COC(=O)c2cccnc2)CCCC(COC(=O)c2cccnc2)(COC(=O)c2cccnc2)C1O)c1cccnc1`: the “activity change, negative = inhibition” value was -4.34%.

With `Oc1cccc2[nH]ccc12`, the “activity change, negative = inhibition” value was -2.06%.

As for `CCN(CC)CCN`, the “activity change, negative = inhibition” value was -2.73%.

As for `CCOc1ncc(F)c(=O)[nH]1`, the “activity change, negative = inhibition” value is -4.8%.

As for `CC(=O)c1ccc(O)c(C(N)=O)c1`, the “activity change, negative = inhibition” value was -1.53%.

In the case of `O=C1CC(c2ccc(Cl)cc2)CC(=O)N1`, the “activity change, negative = inhibition” value is 7.65%.

For the compound `Cc1coc2ccccc2c1=O`, the “activity change, negative = inhibition” value was -1.28%.

Consider `Nc1ccc([N+](=O)[O-])c(C(F)(F)F)c1`, for which the “activity change, negative = inhibition” value was 4.46%.

Turning to `O=C(O)C(=O)Nc1cccc(-c2nn[nH]n2)c1`, the “activity change, negative = inhibition” value is 0.257%.

For the compound `CC(CCc1ccc2c(c1)OCO2)NN` (stereo not drawn), the “activity change, negative = inhibition” value was -0.245%.

Consider `CCOC(=O)N1CCC(Nc2ccc(Cl)cc2N)CC1`, for which the “activity change, negative = inhibition” value is -18.6%.

In the case of `NCC(=O)O`, the Potency entry was “inactive”.

In the case of `O=C(Oc1ccccc1)c1ccccc1O`, the “activity change, negative = inhibition” value was 1.07%.

As for `NCC[C@H](O)C(=O)N[C@@H]1C[C@H](N)[C@@H](O[C@H]2O[C@H](CN)[C@@H](O)[C@H](O)[C@@H]2O)[C@H](O)[C@@H]1O[C@H]1O[C@H](CO)[C@@H](O)[C@H](N)[C@@H]1O`, the activity change, negative = inhibition is -0.909% [at 0.59 µM].

Consider `CCN(CC)C(=O)C1CN2CCc3cc(OC)c(OC)cc3C2CC1OC(C)=O` (stereo not drawn), for which the “activity change, negative = inhibition” value was -6.89%.

In the case of `COc1cc(C(=O)NC2CCCNC2)cc(OC)c1OC` (stereo not drawn), the “activity change, negative = inhibition” value was -0.695%.

As to `CCCCCN(CCCOC)C(=O)C(CCC(=O)O)NC(=O)c1ccc(Cl)c(Cl)c1` (stereo not drawn), the “activity change, negative = inhibition” value was -0.0102%.

Regarding `N#CSCC(=O)O`, the “activity change, negative = inhibition” value was 3.82%.

In the case of `CCO[C@H](Cc1ccc(OCCc2ccc(OS(C)(=O)=O)cc2)cc1)C(=O)O`, the “activity change, negative = inhibition” value was 3.17%.

As to `CN1C(=O)CC(C)(c2ccccc2)C1=O` (stereo not drawn), the “activity change, negative = inhibition” value was 1.57%.

Consider `COc1cc2c(cc1OC)CN(C(=O)[C@H](C)N[C@@H](CCc1ccccc1)C(=O)O)[C@H](C(=O)O)C2`, for which the “activity change, negative = inhibition” value is -1.93%.

Turning to `Nc1c[n+](N2CCOCC2)no1`, the Potency result is “inactive”.

Turning to `CCCCCCCC(=O)[O-].CCCCCCCC(=O)[O-].[Zn+2]`, the “activity change, negative = inhibition” value was -10.5%.

With `Cc1c(F)cc2c(=O)c(C(=O)O)cn3c2c1CCC3C` (stereo not drawn), the “activity change, negative = inhibition” value was -5.05%.

For `CCOC(=O)NNc1ccc(N(CC)CC(C)O)nn1` (stereo not drawn), the “activity change, negative = inhibition” value was -5.12%.

Regarding `O=C(O)CCCC[C@@H]1SC[C@@H]2NC(=O)N[C@@H]21`, the “activity change, negative = inhibition” value was -2.63%.
